Measurements: publication PMC4336329 (PLoS ONE, 2015)
The whole screen tested about 310,000 compounds, of which about 14,000 (4.5%) showed an effect of 50% or more. The effect is printed as a negative number. Only a selection was taken, and strong results are over-represented in it overall.

molecular target: human ether-à-go-go-related gene (hERG) potassium channel (human, UniProt Q12809); assay: primary screen, population patch clamp on CHO cells stably expressing hERG; higher = less effect of the substance
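Further: peak tail current of the secondary pulse compared with the same well before compound.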

human ether-à-go-go-related gene (hERG) potassium channel, sequence (Q12809 whole entry, looked up): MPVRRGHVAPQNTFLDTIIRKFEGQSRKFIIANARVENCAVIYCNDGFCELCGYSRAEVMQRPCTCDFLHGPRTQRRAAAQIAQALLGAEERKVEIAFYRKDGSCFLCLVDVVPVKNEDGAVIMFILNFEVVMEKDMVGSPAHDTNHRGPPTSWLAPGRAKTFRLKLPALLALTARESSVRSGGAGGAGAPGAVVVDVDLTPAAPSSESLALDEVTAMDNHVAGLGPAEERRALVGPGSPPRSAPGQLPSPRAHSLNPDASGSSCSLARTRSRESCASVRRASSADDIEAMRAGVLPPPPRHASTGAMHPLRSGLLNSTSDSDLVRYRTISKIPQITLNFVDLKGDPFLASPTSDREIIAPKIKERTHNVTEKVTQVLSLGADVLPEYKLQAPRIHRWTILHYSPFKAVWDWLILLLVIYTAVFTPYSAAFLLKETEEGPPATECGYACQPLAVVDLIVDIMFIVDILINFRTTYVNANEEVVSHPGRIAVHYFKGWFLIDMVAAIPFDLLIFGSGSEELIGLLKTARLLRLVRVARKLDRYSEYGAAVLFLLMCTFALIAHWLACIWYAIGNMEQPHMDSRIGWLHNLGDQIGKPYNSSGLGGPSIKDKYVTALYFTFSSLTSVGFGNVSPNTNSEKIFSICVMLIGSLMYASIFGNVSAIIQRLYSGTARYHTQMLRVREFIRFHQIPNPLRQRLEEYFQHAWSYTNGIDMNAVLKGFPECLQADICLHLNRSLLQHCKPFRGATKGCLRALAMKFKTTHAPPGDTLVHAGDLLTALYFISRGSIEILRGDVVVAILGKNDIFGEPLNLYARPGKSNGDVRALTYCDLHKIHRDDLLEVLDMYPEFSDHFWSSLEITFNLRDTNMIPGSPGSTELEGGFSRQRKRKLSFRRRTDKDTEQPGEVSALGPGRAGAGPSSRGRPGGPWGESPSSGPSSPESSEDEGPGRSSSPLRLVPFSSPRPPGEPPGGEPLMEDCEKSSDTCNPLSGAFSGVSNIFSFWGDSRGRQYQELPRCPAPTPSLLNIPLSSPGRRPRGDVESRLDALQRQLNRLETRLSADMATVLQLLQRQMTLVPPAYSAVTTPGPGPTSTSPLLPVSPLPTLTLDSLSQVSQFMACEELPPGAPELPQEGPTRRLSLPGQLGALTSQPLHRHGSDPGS

SMILES	hERG current change (%, negative = inhibition) at 10uM [%]
O=C(NC(=S)Nc1ccccc1)c1cc([N+](=O)[O-])ccc1N1CCOCC1	6.13
O=C(c1ccc(Cl)cc1)N1CCN(c2cc(=O)[nH]nc2-c2ccccc2)CC1	-58.3
Cc1cc2nc(N3CCN(C(=O)c4ccco4)CC3)sc2cc1C	0.152
NC(=O)c1cccnc1Oc1cccc(Cl)c1	11.8
CCC(C(=O)OCc1csc(CC(=O)Nc2ccccc2C)n1)c1ccccc1 (centres unmarked)	-6.51
O=C(O)C(=O)O.c1ccc(-c2ccccc2OCCN2CCCCC2)cc1	-45.9
CN(C)CCCNc1oc(-c2ccccc2Cl)nc1S(=O)(=O)c1ccc(F)cc1	-59.9
O=C(NCCc1c[nH]c2ccccc12)c1ccc(Cl)cc1	-12.7
CCN(CC)S(=O)(=O)c1ccc(N2CCCC2)c(NC(=O)CC(C)(C)C)c1	-2.34
Cc1cc(C)n(C(=O)Cn2nc(C)c(Br)c2C)n1	14
C/C(=N\NC(=S)Nc1ccc(F)cc1)C1CC1	-26.7
CC1(C)N=C(N)NC(Nc2ccccc2Cl)=N1	20.9
CCn1cc(/C=C/C(=O)Nc2ccn(Cc3c(F)c(F)cc(F)c3F)n2)cn1	-14.9
Fc1ccc(N2CCN(c3nc(-c4ccco4)cc(C(F)(F)F)n3)CC2)cc1	15.2
CCCN1CCC(Oc2cccc(C(=O)NCCc3ccccc3)c2)CC1	-66
O=C(Cn1cncn1)N/N=C/c1cc([N+](=O)[O-])ccc1O	1.67
O=C(Nc1cccc(-c2cccc(Cl)c2)c1)C1CCN(CC2CCOC2)CC1 (centres unmarked)	-77.2
CCCn1c(SCC(=O)Nc2nc3c(s2)CCCC3)nc2c1c(=O)n(C)c(=O)n2C	-1.39
COc1ccccc1NC(=O)CCCCCN1C(=O)c2cccc([N+](=O)[O-])c2C1=O	-39.2

SMILES	hERG current change (%, negative = inhibition) at 10uM [%]
CC1CCN(c2nc3ccccc3n2CC(=O)c2ccccc2)CC1	56
O=C1CC(N(C(=O)c2ccco2)c2cccc(Cl)c2)C(=O)N1c1cccc(Cl)c1 (centres unmarked)	-19.7
CN1CCN(c2ccccc2NC(=O)c2cccc([N+](=O)[O-])c2)CC1	-80.1
CC(C)C[C@H](NC(=O)c1nc[nH]c1C(=O)N[C@@H](CC(C)C)C(=O)OCc1ccccc1)C(=O)OCc1ccccc1	16.2
CCCCn1c(CN2CCN(c3cccc(Cl)c3)CC2)nc2c1c(=O)[nH]c(=O)n2C	5.59
CN(C)C(=S)Nc1cccc(C(F)(F)F)c1	5.67
O=C(NC1CCCCC1)c1cc([N+](=O)[O-])ccc1N1CCCC1	-0.526
COc1ccc(C(=O)C[n+]2cccc3cc(OC)ccc32)cc1.[Br-]	6.04
Cc1cc(N2CCN(C)CC2)nc2ccc(NC(=O)c3cccnc3Cl)cc12	-2.54
CCOc1cccc(-c2c(C(=O)N/N=C/c3cccnc3)nnn2-c2nonc2N)c1	-54
Cc1sc2ncnc(N3CCC(C(=O)NNC(=O)COc4ccccc4F)CC3)c2c1C	-57
Cn1cc(P(=S)(N2CCOCC2)N2CCOCC2)cc1P(=O)(N1CCOCC1)N1CCOCC1	7.36
COc1ccc(NS(=O)(=O)c2cccc(C(=O)NCC3CCCO3)c2)cc1 (centres unmarked)	-0.415
COc1ccc(S(=O)(=O)N2CCN(CC(O)COc3ccc(C#N)cc3)CC2)cc1OC (centres unmarked)	-46.9
CCCCN(C)CCNC(=O)CN1C(=O)CSc2ccc(S(=O)(=O)N3CCOCC3)cc21	2.2
CCOC(=O)C(NC(=O)Nc1ccc(C(N)=O)cc1)(c1ccccc1)C(F)(F)F (centres unmarked)	-14.6
CCc1ccc(OCC(=O)N/N=C(\C)c2ccc(-n3ccnc3)cc2)cc1	-71.8
Cc1ccc(NC(=O)CNC(=O)c2cccs2)c(O)c1	15.1
O=C(c1ccc(NS(=O)(=O)c2ccccc2)cc1)N1CCCC1	-8.95

SMILES	hERG current change (%, negative = inhibition) at 10uM [%]
CC(=O)Nc1ccc(S(=O)(=O)N(C)CC(=O)OCC(=O)N2CCCCC2)cc1	-1.43
CC1(OC(=O)CCc2ccccc2)C(=O)C=C2C=C(c3ccc(C#N)cc3)N(Cc3ccccc3)C=C2C1=O (centres unmarked)	-51.9
CC(C)OC(=O)c1c(N)n(Cc2ccco2)c2nc3ccccc3nc12	-31.4
CC(C)(C)c1ccc(SCCc2ccncc2)cc1	3.48
CCCN1CCN(C(=O)c2ccc(Sc3ccc(C)cc3)c(NC(C)=O)c2)CC1	-50.6
O=C(NNc1nc2ccccc2nc1C(F)(F)F)c1ccccc1	11.9
Cn1ncc(Br)c1C(=O)N/N=C/c1cccc(OC2CSC2)c1	-8.23
Cc1ccc(NC(=O)/C(=C/c2cccs2)NC(=O)c2ccco2)c(C)c1	-9.56
CN1CCC(NCCC(c2ccc(F)cc2)c2ccc(Cl)cc2)CC1 (centres unmarked)	-71.5
COc1ccccc1NC=C1C(=O)OC(C)(C)OC1=O	-24
COc1cc(C(=O)N2CCN(C/C=C/c3ccccc3)CC2)cc(OC)c1C	-30.2
C=C1c2ccc(C)cc2NC(=O)N1c1ccccc1	-1.2
CCOC(=O)CC(=O)CSc1nc2nc(C)cc(C)n2n1	8.34
Cc1cc(C)nc(SCc2cn3c(C)cccc3n2)n1	6.36
Cn1c(O)c(N=Nc2nc(-c3ccccc3)cs2)c2ccccc21	-6.78
O=C1NC(=O)/C(=C\c2cn(CC(=O)N3CCOCC3)c3ccccc23)S1	11.7
c1ccc(-c2ccc(-c3ccccn3)s2)nc1	-8.87
COC(=O)/C(=C1/Oc2ccc(C)cc2S1)C(F)(F)F	32.8
